# From PubChem BioAssay AID1159580 (chemical genetic matrix, 2015)
# Values joined by “and” are separate entries in the source; they are usually repeats but may differ in a detail not shown here. Identical values can stand only once. Among all 5,500 compounds or so, about 2,000 (36%) were called active. Another 18% or so got no clear call; they are omitted. The list shows a part of the results. A number with no mark means an inactive call. Rule as the data show it: active = normalized growth mostly below about 0.91 (no sharp cut-off); inconclusive = no clear call, values can overlap the other calls; inactive = mostly above about 0.92.
# Assay: chemical genetic growth profiling, strain panel (AID 1159580);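 also: tested at 20 µM; growth read once vehicle control cultures reached saturation at 30 °C; 1 = growth at the plate median or of vehicle wells; lower values mean less growth of the strain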
# Conditions: growth OD
# [1] = S. cerevisiae deletion strains, locus YAL013W, strain DEP1, hits give low values
# [2] = S. cerevisiae deletion strains, locus YBR229C, strain ROT2, hits give low values
# [3] = S. cerevisiae deletion strains, locus YDL101C, strain DUN1, hits give low values
# [4] = S. cerevisiae deletion strains, locus YDR150W, strain NUM1, hits give low values
# [5] = S. cerevisiae deletion strains, locus YEL061C, strain CIN8, hits give low values
# [6] = S. cerevisiae deletion strains, locus YGR052W, strain FMP48, hits give low values
# [7] = S. cerevisiae deletion strains, locus YGR078C, strain PAC10, hits give low values
# [8] = S. cerevisiae deletion strains, locus YHR030C, strain SLT2, hits give low values
# [9] = S. cerevisiae deletion strains, locus YHR079C, strain IRE1, hits give low values
# [10] = S. cerevisiae deletion strains, locus YHR082C, strain KSP1, hits give low values
# [11] = S. cerevisiae deletion strains, locus YHR087W, strain rtc3, hits give low values
# [12] = S. cerevisiae deletion strains, locus YJL095W, strain BCK1, hits give low values
# [13] = S. cerevisiae deletion strains, locus YJL187C, strain SWE1, hits give low values
# [14] = S. cerevisiae deletion strains, locus YJR043C, strain POL32, hits give low values
# [15] = S. cerevisiae deletion strains, locus YJR066W, strain TOR1, hits give low values
# [16] = S. cerevisiae deletion strains, locus YJR075W, strain HOC1, hits give low values
# [17] = S. cerevisiae deletion strains, locus YKL203C, strain TOR2, hits give low values
# [18] = S. cerevisiae deletion strains, locus YLR039C, strain RIC1, hits give low values
# [19] = S. cerevisiae deletion strains, locus YLR058C, strain SHM2 (second series), hits give low values
# [20] = S. cerevisiae deletion strains, locus YLR085C, strain ARP6, hits give low values
# [21] = S. cerevisiae deletion strains, locus YLR113W, strain HOG1, hits give low values
# [22] = S. cerevisiae deletion strains, locus YLR262C, strain YPT6, hits give low values
# [23] = S. cerevisiae deletion strains, locus YML094W, strain GIM5, hits give low values
# [24] = S. cerevisiae deletion strains, locus YMR219W, strain ESC1, hits give low values
# [25] = S. cerevisiae deletion strains, locus YMR263W, strain SAP30, hits give low values
# [26] = S. cerevisiae deletion strains, locus YNL153C, strain GIM3, hits give low values
# [27] = S. cerevisiae deletion strains, locus YNL183C, strain NPR1, hits give low values
# [28] = S. cerevisiae deletion strains, locus YNL207W, strain RIO2, hits give low values
# [29] = S. cerevisiae deletion strains, locus YNL298W, strain CLA4 (second series), hits give low values
# [30] = S. cerevisiae deletion strains, locus YNL322C, strain KRE1, hits give low values
# [31] = S. cerevisiae deletion strains, locus YNR030W, strain Alg12, hits give low values
# [32] = S. cerevisiae deletion strains, locus YOL006C, strain TOP1, hits give low values
# [33] = S. cerevisiae deletion strains, locus YOR119C, strain RIO1, hits give low values
# [34] = S. cerevisiae deletion strains, locus YOR231W, strain MKK1, hits give low values
# [35] = S. cerevisiae deletion strains, locus YPL055C, strain LGE1, hits give low values
# [36] = S. cerevisiae deletion strains, locus YPL241C, strain CIN2, hits give low values
# [37] = S. cerevisiae deletion strains, locus YPL256C, strain CLN2, hits give low values
# [38] = S. cerevisiae deletion strains, locus YPR135W, strain CTF4, hits give low values
smiles,measurement,setting,value
CCOC(=O)c1ccc(Oc2sccc2[N+](=O)[O-])cc1,normalized growth,[1],0.796 (active)
same,normalized growth,[2],0.817 (active)
same,normalized growth,[3],0.77 (active)
same,normalized growth,[4],0.866
same,normalized growth,[5],0.442 (active)
same,normalized growth,[6],0.872
same,normalized growth,[7],0.811 (active)
same,normalized growth,[8],0.167 (active) and 0.769 (active)
same,normalized growth,[9],0.852 (active)
same,normalized growth,[10],0.878
same,normalized growth,[11],0.848 (active)
same,normalized growth,[12],0.772
same,normalized growth,[13],1.02
same,normalized growth,[14],0.81 (active)
same,normalized growth,[15],0.876
same,normalized growth,[16],0.719 (active)
same,normalized growth,"S. cerevisiae deletion strains, locus YKL171W, strain NNK1, hits give low values",0.854
same,normalized growth,"S. cerevisiae deletion strains, locus YKL190W, strain CNB1, hits give low values",0.0675 (active)
same,normalized growth,[17],0.849 (active)
same,normalized growth,[18],0.239 (active)
same,normalized growth,[19],0.928 (active)
same,normalized growth,[20],0.143 (active)
same,normalized growth,[21],0.735
same,normalized growth,[22],0.407 (active)
same,normalized growth,[23],0.747 (active)
same,normalized growth,[24],0.848 (active)
same,normalized growth,[25],0.867 (active)
same,normalized growth,[26],0.849 (active)
same,normalized growth,[27],0.864
same,normalized growth,[28],0.862
same,normalized growth,[29],0.241 (active)
same,normalized growth,[30],0.931 (active)
same,normalized growth,[31],0.341 (active)
same,normalized growth,[32],0.102 (active)
same,normalized growth,[33],0.86
same,normalized growth,[34],0.869
same,normalized growth,[35],0.84
same,normalized growth,[36],0.446 (active)
same,normalized growth,[37],0.734 (active)
same,normalized growth,[38],0.211 (active)
same,normalized growth,"S. cerevisiae strains, strain wild type, hits give low values",0.0898 (active)
CCOC(=O)c1ccc(Oc2ccc(Cl)cc2Cl)c([N+](=O)[O-])c1,normalized growth,[1],1
same,normalized growth,[2],0.993
same,normalized growth,[3],0.992
same,normalized growth,[4],1.01
same,normalized growth,[5],0.959
same,normalized growth,[7],1.01
same,normalized growth,[8],0.883
same,normalized growth,[11],0.998
same,normalized growth,[13],0.99
same,normalized growth,[14],0.996
same,normalized growth,[16],0.968
same,normalized growth,[18],1
same,normalized growth,[19],0.99
same,normalized growth,[20],0.92
same,normalized growth,[22],1.01
same,normalized growth,[23],0.975
same,normalized growth,[24],0.997
same,normalized growth,[25],0.996
same,normalized growth,"S. cerevisiae deletion strains, locus YNL128W, strain TEP1, hits give low values",0.987
same,normalized growth,[26],0.998
same,normalized growth,[29],0.961
same,normalized growth,[30],1
same,normalized growth,[31],0.959
same,normalized growth,[32],0.81
same,normalized growth,[35],0.961
same,normalized growth,[36],0.958
same,normalized growth,[38],0.918
N#Cc1ccc(Oc2sccc2[N+](=O)[O-])cc1,normalized growth,"S. cerevisiae deletion strains, locus YAR019C, strain CDC15, hits give low values",0.937
same,normalized growth,"S. cerevisiae deletion strains, locus YBL105C, strain PKC1, hits give low values",0.978
same,normalized growth,"S. cerevisiae deletion strains, locus YBR135W, strain CKS1, hits give low values",0.946
same,normalized growth,"S. cerevisiae deletion strains, locus YBR136W, strain MEC1, hits give low values",0.971
same,normalized growth,"S. cerevisiae deletion strains, locus YBR160W, strain CDC28, hits give low values",0.992
same,normalized growth,"S. cerevisiae deletion strains, locus YDL017W, strain CDC7, hits give low values",0.985
same,normalized growth,"S. cerevisiae deletion strains, locus YDL028C, strain MPS1, hits give low values",0.978
same,normalized growth,[3],0.959
same,normalized growth,"S. cerevisiae deletion strains, locus YDL108W, strain KIN28, hits give low values",0.97
same,normalized growth,"S. cerevisiae deletion strains, locus YDL132W, strain cdc53, hits give low values",0.942
same,normalized growth,"S. cerevisiae deletion strains, locus YDL214C, strain PRR2, hits give low values",0.901
same,normalized growth,"S. cerevisiae deletion strains, locus YDR052C, strain DBF4, hits give low values",0.975
same,normalized growth,"S. cerevisiae deletion strains, locus YDR054C, strain cdc34, hits give low values",0.907
same,normalized growth,"S. cerevisiae deletion strains, locus YDR226W, strain ADK1, hits give low values",0.98
same,normalized growth,"S. cerevisiae deletion strains, locus YDR477W, strain SNF1, hits give low values",0.888
same,normalized growth,"S. cerevisiae deletion strains, locus YER123W, strain YCK3, hits give low values",0.748
same,normalized growth,"S. cerevisiae deletion strains, locus YER133W, strain GLC7, hits give low values",0.847
same,normalized growth,"S. cerevisiae deletion strains, locus YFL009W, strain cdc4, hits give low values",0.908
same,normalized growth,"S. cerevisiae deletion strains, locus YFL029C, strain CAK1, hits give low values",0.907
same,normalized growth,"S. cerevisiae deletion strains, locus YFR003C, strain YPI1, hits give low values",0.975
same,normalized growth,"S. cerevisiae deletion strains, locus YFR019W, strain FAB1, hits give low values",0.924
same,normalized growth,"S. cerevisiae deletion strains, locus YFR028C, strain CDC14, hits give low values",0.953
same,normalized growth,"S. cerevisiae deletion strains, locus YGR040W, strain KSS1, hits give low values",0.867
same,normalized growth,[6],0.879
same,normalized growth,"S. cerevisiae deletion strains, locus YGR092W, strain DBF2, hits give low values",0.769
same,normalized growth,[8],0.942
same,normalized growth,[9],0.955
same,normalized growth,[10],0.934
same,normalized growth,"S. cerevisiae deletion strains, locus YHR205W, strain SCH9, hits give low values",0.894
same,normalized growth,"S. cerevisiae deletion strains, locus YIL147C, strain SLN1, hits give low values",0.969
same,normalized growth,[12],0.825
same,normalized growth,"S. cerevisiae deletion strains, locus YJL128C, strain PBS2, hits give low values",0.923
same,normalized growth,"S. cerevisiae deletion strains, locus YJL157C, strain FAR1, hits give low values",0.883
same,normalized growth,"S. cerevisiae deletion strains, locus YJR016C, strain ILV3, hits give low values",0.946
same,normalized growth,"S. cerevisiae deletion strains, locus YJR066W, strain TOR1 (second series), hits give low values",0.821
same,normalized growth,[15],0.907
same,normalized growth,"S. cerevisiae deletion strains, locus YKL048C, strain ELM1, hits give low values",0.95
same,normalized growth,"S. cerevisiae deletion strains, locus YKL067W, strain YNK1, hits give low values",0.895
same,normalized growth,"S. cerevisiae deletion strains, locus YKL101W, strain HSL1, hits give low values",0.927
same,normalized growth,"S. cerevisiae deletion strains, locus YKL193C, strain SDS22, hits give low values",0.941
same,normalized growth,[17],0.911
same,normalized growth,[21],0.76 (active)
same,normalized growth,"S. cerevisiae deletion strains, locus YLR133W, strain CKI1, hits give low values",0.933
same,normalized growth,"S. cerevisiae deletion strains, locus YLR403W, strain SFP1, hits give low values",0.863
same,normalized growth,"S. cerevisiae deletion strains, locus YML070W, strain DAK1, hits give low values",0.869
same,normalized growth,"S. cerevisiae deletion strains, locus YMR001C, strain CDC5, hits give low values",0.935
same,normalized growth,"S. cerevisiae deletion strains, locus YMR205C, strain PFK2 (second series), hits give low values",0.899
same,normalized growth,"S. cerevisiae deletion strains, locus YMR277W, strain FCP1, hits give low values",0.92
same,normalized growth,"S. cerevisiae deletion strains, locus YNL006W, strain LST8, hits give low values",0.932
same,normalized growth,"S. cerevisiae deletion strains, locus YNL020C, strain ARK1, hits give low values",0.934
same,normalized growth,"S. cerevisiae deletion strains, locus YNL161W, strain CBK1, hits give low values",0.956
same,normalized growth,[27],0.856
same,normalized growth,[28],0.956
same,normalized growth,"S. cerevisiae deletion strains, locus YNL222W, strain SSU72, hits give low values",0.957
same,normalized growth,"S. cerevisiae deletion strains, locus YNL307C, strain MCK1 (second series), hits give low values",0.918
same,normalized growth,"S. cerevisiae deletion strains, locus YOL078W, strain AVO1, hits give low values",0.914
same,normalized growth,"S. cerevisiae deletion strains, locus YOL136C, strain PFK27, hits give low values",0.901
same,normalized growth,"S. cerevisiae deletion strains, locus YOR061W, strain CKA2, hits give low values",0.886
same,normalized growth,[33],0.925
same,normalized growth,[34],0.837
same,normalized growth,"S. cerevisiae deletion strains, locus YOR329C, strain SCD5, hits give low values",0.977
same,normalized growth,"S. cerevisiae deletion strains, locus YPL031C, strain PHO85, hits give low values",0.876
same,normalized growth,"S. cerevisiae deletion strains, locus YPL153C, strain RAD53, hits give low values",0.866
same,normalized growth,"S. cerevisiae deletion strains, locus YPL204W, strain HRR25, hits give low values",0.872
same,normalized growth,"S. cerevisiae deletion strains, locus YPL209C, strain IPL1, hits give low values",0.98
same,normalized growth,[37],1.05
same,normalized growth,"S. cerevisiae deletion strains, locus YPR025C, strain CCL1, hits give low values",0.971
same,normalized growth,"S. cerevisiae deletion strains, locus YPR106W, strain ISR1, hits give low values",0.96
same,normalized growth,"S. cerevisiae deletion strains, locus YPR111W, strain DBF20, hits give low values",0.993
same,normalized growth,"S. cerevisiae deletion strains, strain NNK1, hits give low values",0.971
same,normalized growth,"S. cerevisiae deletion strains, strain TSCII, hits give low values",0.921
